The text below walks through data of PubChem BioAssay.

One test deals with Calmodulin-1 (Homo sapiens) (UniProt P0DP23). The experiment in a line: small molecules binding Ca-loaded calmodulin-1 – biochemical, small-molecule microarray, Cy5-labelled CALM1, plus calcium, artefact control for SMM control-protein annotation, profiling panel (AID 1112).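 Further: score merges spot fluorescence with signal to noise from triplicate slides.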 To be noted: Cy5-CALM1 binding fluorescence, higher = more signal.
For `COc1ccc([Si](C)(C)[C@@H]2[C@@H](CCn3cc([C@H](O)c4ccccc4)nn3)O[C@]3(C(=O)N(Cc4cccc(N5CCOC5=O)c4)c4ccccc43)[C@H]2C)cc1`, the composite z-score turned out to be 0.78.
Same read-out and setting: for `Cc1ccc(S[C@]2(C(=O)O)CC(=O)N(C3Cc4ccccc4C3)[C@@H]2c2ccc(CO)cc2I)cc1` the value was -0.196.
The same measure, in the same setting: for `CCOC(=O)C[C@H]1[C@H](OC(=O)c2ccc(-c3ccccc3)cc2)[C@@H](NC(=O)Cc2ccc(OC)cc2)c2cc(OCCCO)ccc2N1C(=O)c1ccc2ccccc2n1` the value was -0.0431.
On the same count and under the same terms, for `COc1ccc([Si](C)(C)[C@@H]2[C@@H](CC(=O)N(CCO)Cc3ccccc3)O[C@]3(C(=O)N(C)c4ccccc43)[C@H]2C)cc1` the value was -0.193; for `O=c1cccc(C=Cc2ccccc2)o1`, -0.274; for `O=C1OCC=C[C@H]2OC34C=CCN(c5ccc6ccccc6c5)C(=O)[C@H]3N(CCCO)C(=O)[C@@H]4[C@@H]12` (stereo partly specified), 0.172.
Regarding `COCCOC(=O)N1C(=O)[C@@]2(c3cc(C#CC4=CCCCC4)ccc31)[C@H](C(=O)N1CCc3cc(OC)c(OC)cc3C1)[C@H]1C(=O)O[C@H](c3ccccc3)[C@H](c3ccccc3)N1[C@@H]2c1ccccc1OCCO`, the composite z-score was 0.512.
Same read-out and setting: for `COCCOC(=O)N1C(=O)[C@@]2(c3cc(C#CCC(C(=O)OC)C(=O)OC)ccc31)[C@H](c1ccccc1OCCO)N1[C@H](c3ccccc3)[C@H](c3ccccc3)OC(=O)[C@H]1[C@@H]2C(N)=O` the value was 0.648; for `CC(C)OC(=O)CC(=O)CC(O)c1ccc(C#N)cc1` (stereo unspecified), -1.46.
With `COC(=O)[C@@]1(Cc2ccc(OC)cc2)[C@H]2c3cc(C(=O)N(C)C)n(Cc4c(OC)[nH]cc(C)c4=O)c3C[C@H]2CN1C(=O)c1ccccc1`, the composite z-score is -0.117.
On the same count and under the same terms, for `O=C1C[C@@](C(=O)NC2CC2)(c2ccc([N+](=O)[O-])cc2)[C@@H](c2ccc(CO)cc2)N1CC12CC3CC(CC(C3)C1)C2` the value was -0.0787.

Tested on in another test: not listed separately
Nature of the test: probe aWnt5a binding to arrayed compounds – biochemical, biotinylated probe, 635/667 nm fluorescence, primary screen (AID 1113).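 Further: score merges 667 nm fluorescence intensity with signal-to-noise per printed feature.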 The conditions noted are these: small-molecule microarray, higher = more signal.
`COc1ccc([Si](C)(C)[C@@H]2[C@@H](CC(=O)N3CCC[C@H]3CO)O[C@]3(C(=O)N(C)c4c(Br)cc(C)cc43)[C@H]2C)cc1`: the composite z-score came out at 0.0219.
In the case of `CN(C)CCCCCCNC(=O)[C@H]1C[C@H]2C(=O)N[C@@H](CCCCN)C(=O)N2[C@H]1c1ccc(O)cc1`, the composite z-score is 0.914.
Still for that read-out and setting: for `COCC(=C=CC[C@H](O)c1ccc(OCCO)cc1)C[C@H](O)c1cc(Cl)cc(Cl)c1O` the value was -0.0108.
Same read-out and setting: for `COc1cc(C(O)C2C=CC3C(=O)N(c4ccccc4)C(=O)C3N2Nc2ccc(C#N)cc2)cc(OC)c1OC` (stereo unspecified) the value was 0.0115; for `N#Cc1ccc(NN2C(C(O)c3ccc([N+](=O)[O-])cc3)C=CC3C(=O)N(c4ccccc4)C(=O)C32)cc1` (stereo unspecified), 0.119.
On the same count and under the same terms, for `CC(=O)NCCCC[C@@H]1NC(=O)[C@@H]2C[C@H](C(=O)NCCCCCCNC(=O)CS)[C@H](c3ccc(O)cc3)N2C1=O` the value was -0.211; for `CCOC(=O)C[C@H]1[C@H](OC(=O)Cc2ccc3c(c2)OCO3)[C@@H](NC(=O)c2ccc(-c3ccccc3)cc2)c2cc(OCCCO)ccc2N1C(=O)c1ccccc1`, -0.113.
As to `O=C1O[C@@H](c2ccccc2)[C@@H](c2ccccc2)N2[C@@H](c3ccccc3OCCO)[C@]3(C(=O)Nc4ccc(C#CC5(O)CCCCCC5)cc43)[C@@H](C(=O)Nc3nc4ccccc4s3)[C@H]12`, the composite z-score was -0.0495.
On the same count and under the same terms, to `Cc1ccccc1C(O)C1C=CC2C(=O)N(C)C(=O)C2N1N1CCCCC1` (stereo unspecified) belongs 0.0403.
`COCCOC(=O)N1C(=O)[C@@]2(c3ccccc31)[C@H](C(=O)Nc1nc3ccccc3s1)[C@H]1C(=O)O[C@H](c3ccccc3)[C@H](c3ccccc3)N1[C@@H]2c1ccc(OCCO)cc1`: the composite z-score was 0.135.
The same measure, in the same setting: to `CC(C)C[C@@H]1NC(=O)[C@H]2C[C@@H](C(=O)NCCCCCNC(=O)CS)[C@@H](c3cccc(OCCO)c3)N2C1=O` belongs -0.194; to `COc1ccc(C#Cc2ccc3c(c2)[C@]2(C(=O)N3)[C@H](c3ccc(O)cc3)N3[C@H](c4ccccc4)[C@H](c4ccccc4)OC(=O)[C@H]3[C@@H]2C(=O)NC[C@H](O)c2ccccc2)cc1`, 0.164.
Same read-out and setting: to `O=C1OCC=C[C@H]2OC34C=CCN(c5ccc(Cl)cc5)C(=O)[C@H]3N(CCCCCCO)C(=O)[C@@H]4[C@@H]12` (stereo partly specified) belongs -0.128; to `C=CCOC(=O)[C@H]1[C@@H]2C(=O)O[C@@H](c3ccccc3)[C@@H](c3ccccc3)N2[C@@H](c2ccc(OCCOC(=O)[C@@H]3C[C@@H]4C(=O)N5CCC[C@H]5C(=O)N4[C@@H]3c3ccc(O)cc3)cc2)[C@]12C(=O)Nc1ccccc12`, -0.1; to `CCCC[C@H]1OB(O)C[C@H]2C1=C(C)C[C@H]1C(=O)N(Cc3ccccc3)C(=O)[C@H]12`, 0.0017.
The same measure, in the same setting: for `CCCC[C@@H]1C[C@H]1[C@@H](NC(=O)c1ccc(-c2ccccc2)cc1)c1ccc(-c2ccccc2)cc1` the value was -0.0459.
In turn, `COCC(=C=CC[C@@H](O)c1ccc(CO)o1)CCO` had a composite z-score of -0.124.
With `Cc1ccc(S[C@]2(C(=O)NCc3ccccc3)CC(=O)N(Cc3ccccc3Cl)[C@@H]2c2ccc(CO)cc2I)cc1`, the composite z-score is -0.124.
The same measure, in the same setting: to `CC=CC(O)C1C=CC2C(=O)N(c3ccccc3)C(=O)C2N1Nc1ccc(C(C)C)cc1` (stereo unspecified) belongs 0.0194; to `COCCOC(=O)N1C(=O)[C@@]2(c3ccccc31)[C@H](C(=O)NC[C@H](O)c1ccccc1)[C@H]1C(=O)O[C@H](c3ccccc3)[C@H](c3ccccc3)N1[C@@H]2c1ccc(OCCO)cc1`, -0.0263; to `[N-]=[N+]=NCc1ccccc1C[C@@]1(C(=O)NCC(O)CO)N=C(c2ccc(OCCCO)cc2)O[C@@H]1c1ccccc1CN=[N+]=[N-]` (stereo partly specified), 0.0219.
On the same count and under the same terms, for `COc1ccc(C#Cc2ccc3c(c2)[C@]2(C(=O)N3)[C@H](C(=O)NC[C@H](O)c3ccccc3)[C@H]3C(=O)O[C@H](c4ccccc4)[C@H](c4ccccc4)N3[C@@H]2c2ccccc2OCCO)cc1` the value was 0.0229; for `COC(=O)[C@@]1(Cc2ccccc2)[C@H]2c3cc(C(=O)N(C)C)n(Cc4cc(C)n(C)n4)c3C[C@H]2CN1C(=O)c1ccccc1`, -0.319; for `C#CCN(C(/C=C/c1ccccc1)CO)C(C(=O)O)c1ccccc1` (stereo unspecified), -0.0981.
Still for that read-out and setting: for `COc1ccc([Si](C)(C)[C@@H]2[C@@H](CCn3cc([C@H](O)c4ccccc4)nn3)O[C@]3(C(=O)N(Cc4cccc(N5CCOC5=O)c4)c4ccccc43)[C@H]2C)cc1` the value was -0.202; for `Cc1ccc(S[C@]2(C(=O)O)CC(=O)N(C3Cc4ccccc4C3)[C@@H]2c2ccc(CO)cc2I)cc1`, -0.117; for `CCOC(=O)C[C@H]1[C@H](OC(=O)c2ccc(-c3ccccc3)cc2)[C@@H](NC(=O)Cc2ccc(OC)cc2)c2cc(OCCCO)ccc2N1C(=O)c1ccc2ccccc2n1`, 0.0068.
On to `COc1ccc([Si](C)(C)[C@@H]2[C@@H](CC(=O)N(CCO)Cc3ccccc3)O[C@]3(C(=O)N(C)c4ccccc43)[C@H]2C)cc1`, for which the composite z-score was -0.0721.
Still for that read-out and setting: for `O=c1cccc(C=Cc2ccccc2)o1` the value was -0.145; for `O=C1OCC=C[C@H]2OC34C=CCN(c5ccc6ccccc6c5)C(=O)[C@H]3N(CCCO)C(=O)[C@@H]4[C@@H]12` (stereo partly specified), -0.124; for `COCCOC(=O)N1C(=O)[C@@]2(c3cc(C#CC4=CCCCC4)ccc31)[C@H](C(=O)N1CCc3cc(OC)c(OC)cc3C1)[C@H]1C(=O)O[C@H](c3ccccc3)[C@H](c3ccccc3)N1[C@@H]2c1ccccc1OCCO`, -0.107.
The same measure, in the same setting: for `COCCOC(=O)N1C(=O)[C@@]2(c3cc(C#CCC(C(=O)OC)C(=O)OC)ccc31)[C@H](c1ccccc1OCCO)N1[C@H](c3ccccc3)[C@H](c3ccccc3)OC(=O)[C@H]1[C@@H]2C(N)=O` the value was 0.027; for `CC(C)OC(=O)CC(=O)CC(O)c1ccc(C#N)cc1` (stereo unspecified), -0.0405.
The compound `COC(=O)[C@@]1(Cc2ccc(OC)cc2)[C@H]2c3cc(C(=O)N(C)C)n(Cc4c(OC)[nH]cc(C)c4=O)c3C[C@H]2CN1C(=O)c1ccccc1` came in with a composite z-score of -0.16.
In turn, `O=C1C[C@@](C(=O)NC2CC2)(c2ccc([N+](=O)[O-])cc2)[C@@H](c2ccc(CO)cc2)N1CC12CC3CC(CC(C3)C1)C2` gave a composite z-score of -0.0751.
